Experimental data: the supplement of paper PMC6555819

Columns and labels:
Test in all cases: PBM binding z-score (relative to random genomic background probes); higher = stronger binding; sequences stand for … in GC…GCGATTGACAGCGTAGAATGAAGG
[1] = test system: FXR:RXRa (NR concentration 270 nM, RXRa partner concentration 90 nM)
In short: (§1)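 The probes on custom Agilent 4×180K protein-binding microarrays were double-stranded, with 34-nt variable regions bearing direct-repeat seeds, single-nucleotide variants, half-site ablations and random human genomic background sequences. Incubation lasted 1 h with ligand-free nuclear receptor dimers in PBS pH 7.4, 2% milk, 0.02% Triton X-100, 1 mM DTT, 0.2 mg/mL BSA and 0.4 mg/ml salmon testes DNA. Antibodies against each partner (one per run) detected bound dimers, and fluorescence scans were regression-normalized. Binding z-scores take the random background probes as reference.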

[2] = test system: LXRa:RXRa (NR concentration 270 nM, RXRa partner concentration 90 nM)
In short: as §1

[3] = test system: LXRa homodimer (NR concentration 270 nM)
In short: as §1

[4] = test system: LXRb:RXRa (NR concentration 270 nM, RXRa partner concentration 90 nM)
In short: as §1

[5] = test system: LXRb homodimer (NR concentration 270 nM)
In short: as §1

[6] = test system: PPARa:RXRa (NR concentration 270 nM, RXRa partner concentration 90 nM)
In short: as §1

[7] = test system: PPARg:RXRa (NR concentration 180 nM, RXRa partner concentration 90 nM)
In short: as §1

[8] = test system: PPARg:RXRa 270nM:90nM, anti-RXR (NR concentration 270 nM, RXRa partner concentration 90 nM)
In short: as §1

[9] = test system: PPARg:RXRa 30nM:10nM, anti-RXR (NR concentration 30 nM, RXRa partner concentration 10 nM)
In short: as §1

[10] = test system: PPARg:RXRa 90nM:30nM, anti-RXR (NR concentration 90 nM, RXRa partner concentration 30 nM)
In short: as §1

[11] = test system: PPARg:RXRa DBDmut IVT, anti-RXR (DBD mutation: RXRa K156A/R161A, NR concentration 270 nM, RXRa partner concentration 90 nM)
In short: as §1

[12] = test system: PPARg:RXRa IVT, anti-PPARg (NR concentration 270 nM, RXRa partner concentration 90 nM)
In short: as §1

[13] = test system: PPARg DBDmut:RXRa IVT, anti-PPARg (DBD mutation: PPARg1 K132A/R137A, NR concentration 270 nM, RXRa partner concentration 90 nM)
In short: as §1

[14] = test system: PPARg DBDmut IVT, anti-PPARg (DBD mutation: PPARg1 K132A/R137A, NR concentration 270 nM)
In short: as §1

[15] = test system: PPARg homodimer (NR concentration 180 nM)
In short: as §1

[16] = test system: PXR:RXRa (NR concentration 270 nM, RXRa partner concentration 90 nM)
In short: as §1

[17] = test system: PXR homodimer (NR concentration 270 nM)
In short: as §1

[18] = test system: RARa:RXR (NR concentration 270 nM, RXRa partner concentration 90 nM)
In short: as §1

[19] = test system: RARa homodimer (NR concentration 270 nM)
In short: as §1

[20] = test system: RARb:RXRa (NR concentration 270 nM, RXRa partner concentration 90 nM)
In short: as §1

| Sequence | PBM binding z-score [1] | PBM binding z-score [2] | PBM binding z-score [3] | PBM binding z-score [4] | PBM binding z-score [5] | PBM binding z-score [6] | PBM binding z-score [7] | PBM binding z-score [8] | PBM binding z-score [9] | PBM binding z-score [10] | PBM binding z-score [11] | PBM binding z-score [12] | PBM binding z-score [13] | PBM binding z-score [14] | PBM binding z-score [15] | PBM binding z-score [16] | PBM binding z-score [17] | PBM binding z-score [18] | PBM binding z-score [19] | PBM binding z-score [20] |
| --- | --- | --- | --- | --- | --- | --- | --- | --- | --- | --- | --- | --- | --- | --- | --- | --- | --- | --- | --- | --- |
| TCTAGTAGGTTAGGGGCATTCAGAATGGCGTCGA | 0.875 | 0.688 | 0.102 | 1.21 | 0.903 | 1.94 | 2 | 3.69 | 3.42 | 3.55 | 4.9 | 4.09 | 0.212 | 0.421 | 1.07 | 0.642 | 0.791 | 0.791 | 0.549 | 1.35 |
| TCGAGTAAGTTACCAATGGGGCATTCAGCTTTCT | -0.407 | -0.177 | -0.53 | 0.203 | -0.792 | 0.13 | -0.296 | 0.61 | 0.958 | 0.917 | 0.719 | -0.101 | -0.374 | -1.05 | -0.441 | 0.0133 | -0.765 | 0.11 | -0.447 | -0.0716 |
| CCTACTCGGCCATCAGGTCATTGATATCAACGTT | 2.3 | 1.76 | 2.13 | 2.26 | 1.01 | 2.16 | 1.06 | 1.62 | 0.262 | 1.02 | 2.58 | 2.67 | 0.141 | -0.00439 | 2.27 | 2.02 | 1.21 | 2.36 | 1.12 | 2.29 |
| GCTTACCGGTCAAAGGTTATAGCATGAATAGAAT | 4.43 | 4.56 | 1.49 | 3.6 | 0.218 | 5.47 | 8.77 | 7.56 | 6.87 | 8.38 | 1.07 | 3.62 | 1.01 | 0.383 | 1.71 | 3.63 | 0.0899 | 5.64 | 0.15 | 3.59 |
| TCTGCTAGGTCTACGATGGTCAGCTAATCTGCTA | -0.634 | -0.811 | -1.12 | -0.871 | -0.759 | -0.453 | -0.582 | -0.0115 | 1.48 | 0.437 | 0.395 | -0.0472 | -1.03 | -0.797 | -2.36 | -0.731 | -1.3 | -1.07 | -0.904 | -0.194 |
| CCTTACGGGTCACGAGGTTACAGCACGACGAGCG | 7.17 | 4.8 | 0.542 | 4.17 | 0.337 | 6.14 | 7.89 | 6.86 | 3.81 | 5.93 | 4.58 | 5.66 | 2.08 | 2.53 | 5.5 | 5 | 0.46 | 6.67 | 2.1 | 4.71 |
| TCATATAGGTAATACAGGTTAAAGTCGGCATCTA | 1.72 | 2.72 | 2.2 | 1.82 | 0.603 | 2.28 | 1.93 | 2.74 | 4.37 | 3.53 | 4.34 | 3.27 | 1.19 | 1.83 | 1.52 | 1.32 | 0.749 | 1.97 | 1.97 | 0.992 |
| GATACAGCGTCAGCTAGAGGCCAGAGTATGGAAA | -1.06 | -0.907 | -0.84 | -1.11 | -1.5 | -1.18 | 0.184 | -0.842 | -0.638 | -1 | -0.984 | -0.61 | -2.52 | -1.12 | -1.09 | -0.922 | -0.376 | -0.685 | -1.14 | -0.322 |
| CCTAGTTGGTCAAGGTCACACAGGCTATAGGTAC | 4.41 | 4.07 | 1.88 | 3.56 | 0.583 | 4.31 | 3.32 | 3.88 | 1.62 | 2.62 | 2.08 | 3.64 | 0.89 | 0.538 | 3.81 | 4.67 | 3.92 | 4.96 | 2.03 | 4.34 |
| ATCTCTAGGTTAGACTCAGTTCAGTGAAGAACGC | 1 | 1.74 | 1.7 | 1.12 | 1.27 | 0.772 | 0.251 | 0.742 | 0.423 | 0.508 | 3.38 | 2.14 | 1.55 | 1.36 | 1.63 | 2.69 | 2.69 | 1.13 | 2.42 | 1.53 |
| TCTGCTAGGTCAGTCGGTCAGCTAACGAGCTGCC | 1.18 | 0.763 | -0.313 | 0.432 | 0.0608 | 1.92 | 1.25 | 2.34 | 1.11 | 1.44 | 3.05 | 3.83 | -0.327 | -0.109 | 0.456 | -0.00116 | -1.21 | 0.436 | -1.08 | 3.6 |
| CGTCCAAGGTCAAGGCTAGGTCAGTGAAAGCATT | 7.26 | 5.52 | 1.5 | 4.11 | -0.26 | 5.33 | 4.97 | 5.35 | 1.61 | 4.01 | 3.68 | 4.19 | -0.104 | -0.338 | 5.83 | 5.03 | 1.42 | 6.19 | 1.29 | 5.43 |
| GGTAGTTGGTCAGTAAAAGGTCACACACCGGTCG | 3.14 | 4.29 | 4.91 | 4.07 | 1.47 | 4.34 | 2.7 | 4.44 | 2.46 | 3.81 | 0.823 | 3.16 | 0.932 | 0.24 | 4.48 | 4.95 | 1.37 | 5.68 | 3 | 4.28 |
| CCAACTGGGCCATTCAGAGGTCATTGATCATATG | 3 | 4.24 | 6.53 | 3.67 | 0.435 | 3.9 | 2.89 | 3.16 | 0.622 | 2.16 | 5.18 | 4.66 | 0.485 | -0.774 | 4.42 | 5.05 | 2.64 | 4.72 | 0.73 | 3.02 |
